PubChem BioAssay AID720650 (Broad Institute, 2013)
A number with no mark means an inactive call. Calls of active or inactive are those of the source. No rule for the calls is given here.

Experiment: C difficile toxins, biochemical counterscreen, UDPG substrate absence, confirmatory dose response (AID 720650)
Conditions: series mostly up to 19.5 µM; activity change, negative = inhibition: at the top concentration

| SMILES | AC50 | activity change, negative = inhibition |
| --- | --- | --- |
| Cc1[nH]nc(-c2ccc(O)cc2O)c1Oc1ccccc1 | 14.6 µM (active) |  |
| O=C(O)c1ccccc1NC(=O)N1C[C@H]2C[C@@H](C1)c1cccc(=O)n1C2 |  | -18.8% |
| CCC(=O)Nc1ccc2c(c1)OC[C@@H](C)N(C(=O)NC(C)C)C[C@@H](C)[C@@H](OC)CN(C)C2=O |  | 0.233% |
| Cn1c(=O)[nH]c(=O)c2c1[nH]c(=S)n2Cc1ccc(Cl)cc1 | > 39 µM |  |
| CN(C(=O)COC(=O)CNC(=O)c1ccccc1Cl)c1ccccc1 |  | -13.6% |
| CCOC(=O)[C@H]1[C@H]2COc3ccc(OC)cc3[C@@H]2N2C(=O)CN(Cc3ccc(Cl)cc3)C(=O)[C@@]12C |  | -8.66% |
| CCOC(=O)c1nnn(-c2nonc2N)c1-c1ccc(F)cc1 |  | -4.63% |
| COc1ccc(CC(=O)NNC(=S)NC(=O)c2cccnc2)cc1 |  | -11.6% |
| CC1CCC/C(=C\c2ccc(O)cc2)C1=O (centres undefined) | 7.48 µM (active) |  |
| COc1cccc(Oc2ccc3nnc(C(F)(F)F)n3n2)c1 |  | -6.85% |
| COc1ccc(/C=N/N=C2/NC(=O)C(CC(=O)NC(N)=O)S2)cc1 (centres undefined) |  | -11.2% |
| CCC(=O)N1CC[C@@H]2[C@H]1c1cc(-c3ccc(OC)cc3)ccc1N(C)[C@H]2CO | > 20 µM |  |
| Nc1ccc(Sc2ccc(N)cc2)cc1 | 3.22 µM (active) |  |
| CC(=O)Oc1ccc2nc(/C=C/c3ccccc3)oc(=O)c2c1 |  | -12% |
| COc1cc2ccccc2cc1C(=O)N/N=C/c1cccs1 |  | -4.51% |
| Cc1ccc(-n2c(SCC(=O)O)nc3c(sc(=S)n3-c3ccc(C)c(C)c3)c2=O)cc1 | 13.7 µM (active) |  |
| Oc1ccc(/C=N/Nc2nc(N3CCCC3)nc(N3CCCC3)n2)cc1O |  | -1.92% |
| COc1ccc(N2CCN(CCNC(=O)Nc3cc(Cl)ccc3OC)CC2)cc1 |  | -14.5% |
| COc1cccc(C(=O)C2CCCN(Cc3ccc(F)cc3)C2)c1 (centres undefined) |  | 11.8% |
| O=C(C[C@H]1C[C@H]2c3cc(NC(=O)c4ccc5c(c4)OCO5)ccc3O[C@H]2[C@H](CO)O1)NCc1cccc(F)c1 |  | -11.6% |

| SMILES | AC50 | activity change, negative = inhibition |
| --- | --- | --- |
| CC(OC(=O)c1cccnc1Cl)C(=O)NC1CCCCC1 (centres undefined) |  | 9.9% |
| Cn1c(-c2ccc(F)c(F)c2)cc2onc(-c3ccccc3)c2c1=O |  | -4.71% |
| COc1cccc2cc(/C(C)=N/NC(=O)c3ccco3)oc12 |  | -0.027% |
| O=C(NCc1ccccc1)C1Cc2c(-c3cccc(F)c3)ccnc2O1 (centres undefined) |  | -12.2% |
| Cc1cc2c(cc1S(=O)(=O)N(C)c1ccccc1)NC(=O)CO2 |  | -3.43% |
| COc1ccccc1-n1c(SCC(=O)O)nc2c(sc(=S)n2-c2ccc(C)c(C)c2)c1=O | > 39 µM |  |
| CCCNC(=O)C1(C)CCCN(C(=O)c2ccccc2OC(F)(F)F)C1 (centres undefined) |  | -5.78% |
| COc1cc(/C=N/NC(=O)Cn2nnc3ccccc32)ccc1O |  | 2.37% |
| COC(=O)C(C(=O)OC)C(CC(=O)c1ccc(Br)cc1)c1ccccc1 (centres undefined) |  | -10.2% |
| COc1ccccc1C1NC(=O)NC(C)=C1C(=O)OC1CCCCC1 (centres undefined) |  | -13.5% |
| CCCCN(C)c1c(C)nc2ccc(C(=O)NCc3cccs3)cn12 | 20.4 µM (active) |  |
| Fc1ccc(-c2nc3ccc(Br)cn3c2Cc2ccccc2)cc1 |  | -2.94% |
| CC(=O)Nc1cccc2cc(O)ccc12 | 11.1 µM (active) |  |
| CC(C)NC(=O)N1CC[C@@H]2[C@@H](CO)N(C)c3ccc(-c4ccc(F)cc4)cc3[C@@H]21 | 4.11 µM (active) |  |
| CCn1c(C)nc2cc(C(=O)N/N=C/c3ccc(O)cc3)ccc21 | 15.1 µM (active) |  |
| COc1ccc(NC(=O)Nc2nc(C)cc(C)n2)c(OC)c1 |  | -12.3% |
| COc1cccc2sc(NNC(=O)C3COc4ccccc4O3)nc12 (centres undefined) | 0.972 µM (active) |  |
| Cc1ccc(-c2cc(C(=O)NNC(=O)c3csc(N4CCOCC4)n3)c3ccccc3n2)cc1 |  | 8.62% |
| O=C(CN1C(=O)CCC1=O)NNc1ccc2ccccc2c1 | < 0.16 µM (active) |  |
